Results taken from a collection of fitness landscapes (doi:10.1016/j.celrep.2020.107928).
Over roughly 81,000 sequences, “one-hybrid fitness for binding parS DNA” has its median near -0.17; the highest 2% begin near 0.51. The sample as a whole holds a higher share of the highest values than the screen did.

B1: Caulobacter ParB omega fusion; a variant is named by its letters at X, in order, B8GW30 (parent)
chain: MESVVVGEPGMSEGRRGLGRGLSALLGEVDAAPAQAPGEQLGGSREAPIEILQRNPDQPRRTFREEDLEDLSNSIREKGVLQPILVRPSPDTAGEYQIVAGERAWRAAQRAGLKTVPIMVRELDDLAVLEIGIIENVQRADLNVLEEALSYKVLMEKFERTQENIAQTIGKSXSHVANXMRLLXLPDEVQSYLVSGELTAXHARAIAAAADPVALAKQIIEGGLSVRETEALARKAPNLSAGKSKGGRPPRVKDTDTQALESDLSSVLGLDVSIDHRGSTGTLTITYATLEQLDDLCNRLTRGI

Variants of: B1
Assay: one-hybrid fitness for binding parS DNA (scaled: cognate 1, non-cognate 0); higher = stronger binding
Settings: with parS DNA site
Method in brief: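 Values were rescaled so that cognate is 1 and non-cognate is 0. Each is a fitness, the log change in a variant's read ratio to wild type from Illumina reads of plasmids before and after selection, with three replicate libraries pooled and variants under 10 reads dropped. Selection of the Caulobacter ParB libraries, four specificity codons randomised, used E. coli USO with a HIS3 reporter, site 19 bp from the promoter, on M9-minus-histidine with 0.1 mM IPTG and 5 mM 3-AT for 48 hours at 37°C.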

Variant | one-hybrid fitness for binding parS DNA
YTPS | ≤ 0.2
DLAA | ≤ 0.2
NLAA | ≤ 0.2
RLAA | 0.582
DLFA | ≤ 0.2
RLFA | 0.606
KLFA | ≤ 0.2
IAKG | ≤ 0.2
FVAR | ≤ 0.2
NFIG | ≤ 0.2
RFWN | ≤ 0.2
RFID | ≤ 0.2
RFIS | 0.777
RFPG | 0.502
RFIC | 0.657
RFIP | ≤ 0.2
RFPC | 0.424
RFWP | ≤ 0.2
RFIH | ≤ 0.2
RFWS | 0.836
RFIG | 0.685
EHMG | ≤ 0.2
LHVL | ≤ 0.2
AIIN | ≤ 0.2

Variant | one-hybrid fitness for binding parS DNA
FIYG | ≤ 0.2
PRHT | ≤ 0.2
KCHS | ≤ 0.2
KAGT | ≤ 0.2
QCPW | ≤ 0.2
RFRS | 0.954
RFPD | ≤ 0.2
RFPH | ≤ 0.2
RFLN | 0.415
RFRN | 0.429
RFYD | ≤ 0.2
RFLS | 0.997
RFLD | ≤ 0.2
RFRD | ≤ 0.2
RFYP | ≤ 0.2
RFYS | 1.01
RFPS | 0.551
PVIC | ≤ 0.2
MHEG | ≤ 0.2
VPDG | ≤ 0.2
LNYC | ≤ 0.2
HRFQ | ≤ 0.2
VPPW | ≤ 0.2
DFQA | ≤ 0.2

Variant | one-hybrid fitness for binding parS DNA
RFPA | ≤ 0.2
RFRA | 0.602
RFIA | 0.373
RFCA | 0.518
RFQA | 0.579
NFRA | ≤ 0.2
SFRA | ≤ 0.2
KFQA | ≤ 0.2
RFYA | 0.578
ANER | ≤ 0.2
NGTK | ≤ 0.2
GATP | ≤ 0.2
TTRY | ≤ 0.2
HALT | ≤ 0.2
WTPL | ≤ 0.2
KHYV | ≤ 0.2
QFRS | ≤ 0.2
RFWT | 0.649
DFHT | ≤ 0.2
NFWT | ≤ 0.2
RFDR | ≤ 0.2
RFHT | 0.853
DFDT | ≤ 0.2
RFGP | ≤ 0.2

Variant | one-hybrid fitness for binding parS DNA
RFHD | ≤ 0.2
RFGT | 0.775
RFWD | ≤ 0.2
RFDT | 0.693
NFGT | ≤ 0.2
FTEL | ≤ 0.2
WFGR | ≤ 0.2
AVPM | ≤ 0.2
IHAA | ≤ 0.2
GDDN | ≤ 0.2
SFCT | ≤ 0.2
NFRT | ≤ 0.2
RFSN | 0.377
RFRH | 0.219
NFST | ≤ 0.2
RFRT | 0.9
RFCT | 0.725
RFIT | 0.508
RFPT | 0.376
RFST | 0.841
RFCR | ≤ 0.2
RFYT | 0.801
SRLA | ≤ 0.2
RPYM | ≤ 0.2

Variant | one-hybrid fitness for binding parS DNA
QLWS | ≤ 0.2
QWRP | ≤ 0.2
YTDG | ≤ 0.2
VYTC | ≤ 0.2
AQSP | ≤ 0.2
FRLV | ≤ 0.2
MRTY | ≤ 0.2
RFLP | ≤ 0.2
DFLT | ≤ 0.2
RFQT | 0.8
RFLT | 0.75
RFNT | 0.862
RFQP | ≤ 0.2
RFNN | 0.411
RFQD | ≤ 0.2
RFNP | ≤ 0.2
WYGN | ≤ 0.2
YMRM | ≤ 0.2
YQRV | ≤ 0.2
AIED | ≤ 0.2
TPRA | ≤ 0.2
QTSF | ≤ 0.2
AAYQ | ≤ 0.2
WMAR | ≤ 0.2

Variant | one-hybrid fitness for binding parS DNA
RCLY | 0.49
RVLY | 0.508
RVYY | 0.495
RVDY | 0.427
RVKY | 0.664
RVVY | 0.413
RVRY | 0.583
TIST | ≤ 0.2
CHTY | ≤ 0.2
TCYR | ≤ 0.2
QKCY | ≤ 0.2
TNVQ | ≤ 0.2
CETD | ≤ 0.2
ADRH | ≤ 0.2
QVQF | ≤ 0.2
RRIS | 0.753
RRDH | ≤ 0.2
RRRH | 0.592
RRWD | ≤ 0.2
RRIN | 0.304
RRYD | ≤ 0.2
RRYP | ≤ 0.2
RRWP | ≤ 0.2
RRWS | 0.772

Variant | one-hybrid fitness for binding parS DNA
RRYH | ≤ 0.2
RRIH | ≤ 0.2
RRYS | 0.68
VFKT | ≤ 0.2
HRKK | ≤ 0.2
QLWG | ≤ 0.2
RFHY | 0.462
RRPD | ≤ 0.2
RRPN | 0.246
RRRD | ≤ 0.2
RRLD | ≤ 0.2
RRPS | 0.757
RRLS | 0.701
RRRP | 0.203
RRLN | 0.396
RRRS | 0.67
MLQR | ≤ 0.2
HTWN | ≤ 0.2
YCLV | ≤ 0.2
VKKI | ≤ 0.2
VDFT | ≤ 0.2
LALR | ≤ 0.2
QPAK | ≤ 0.2
VVMR | ≤ 0.2

Variant | one-hybrid fitness for binding parS DNA
VDRK | ≤ 0.2
NEFY | ≤ 0.2
RKLP | ≤ 0.2
RKLD | ≤ 0.2
RKPN | ≤ 0.2
RKYH | ≤ 0.2
RKID | ≤ 0.2
RKYP | ≤ 0.2
RKPH | ≤ 0.2
RKPS | 0.682
RKYS | 0.857
RKLS | 0.876
RKIS | 0.958
RKIP | ≤ 0.2
AWGT | ≤ 0.2
HHGR | ≤ 0.2
DVDS | ≤ 0.2
SCTT | ≤ 0.2
KNMC | ≤ 0.2
RKWN | 0.364
RKWS | 0.955
RKRN | 0.347
RKRH | ≤ 0.2
RKRS | 0.747

Variant | one-hybrid fitness for binding parS DNA
RKWD | ≤ 0.2
IFGG | ≤ 0.2
PIND | ≤ 0.2
RLLG | 1.02
RMLF | 0.238
RLLR | ≤ 0.2
RCLG | 1.01
RMLG | 1.01
RMLM | 0.363
RPLG | ≤ 0.2
RSLG | 0.987
RDLG | ≤ 0.2
RLLM | 0.372
RELG | 0.217
RSLF | 0.228
LDYT | ≤ 0.2
HWFG | ≤ 0.2
EKQG | ≤ 0.2
CHLC | ≤ 0.2
FSIV | ≤ 0.2
ATPA | ≤ 0.2
KWRR | ≤ 0.2
QQPM | ≤ 0.2
ALLC | ≤ 0.2

Variant | one-hybrid fitness for binding parS DNA
TRRD | ≤ 0.2
NQPG | ≤ 0.2
PPRF | ≤ 0.2
RILF | 0.269
RILG | 0.993
RILK | ≤ 0.2
YPTC | ≤ 0.2
MMSV | ≤ 0.2
EQTA | ≤ 0.2
ACKY | ≤ 0.2
RNES | 0.776
RNEI | ≤ 0.2
RNEP | ≤ 0.2
RNEN | ≤ 0.2
RNEY | ≤ 0.2
RNED | ≤ 0.2
RNEH | ≤ 0.2
RNEC | 0.613
RNEG | 0.677
FPSI | ≤ 0.2
MKLG | ≤ 0.2
VKMN | ≤ 0.2
KPPS | ≤ 0.2
RADC | 0.856

Variant | one-hybrid fitness for binding parS DNA
RADQ | ≤ 0.2
RANK | ≤ 0.2
RANC | 0.98
RADF | ≤ 0.2
RANR | ≤ 0.2
QRLS | ≤ 0.2
RCPM | 0.203
QMWS | ≤ 0.2
SDGC | ≤ 0.2
MATR | ≤ 0.2
VQVL | ≤ 0.2
PGTH | ≤ 0.2
KCMT | ≤ 0.2
GHPI | ≤ 0.2
YKKF | ≤ 0.2
RSLP | ≤ 0.2
RILN | 0.422
RMLP | ≤ 0.2
RMLT | 0.974
RCLT | 0.966
RILT | 0.89
RILD | ≤ 0.2
RSLH | 0.207
RDLT | ≤ 0.2

Variant | one-hybrid fitness for binding parS DNA
RPLT | ≤ 0.2
RSLT | 0.846
RMLD | ≤ 0.2
QFVS | ≤ 0.2
EYRS | ≤ 0.2
FKLR | ≤ 0.2
GPRL | ≤ 0.2
HRFW | ≤ 0.2
QVAA | ≤ 0.2
QNKG | ≤ 0.2
GITA | ≤ 0.2
YHLM | ≤ 0.2
YQRH | ≤ 0.2
STFL | ≤ 0.2
RKSE | ≤ 0.2
PSQM | ≤ 0.2
HSHL | ≤ 0.2
RTLK | ≤ 0.2
RHLT | 0.834
RTLT | 0.936
RHLP | ≤ 0.2
RHLN | 0.376
RTLF | 0.267
TKSI | ≤ 0.2

Variant | one-hybrid fitness for binding parS DNA
DEMS | ≤ 0.2
YRHE | ≤ 0.2
PEDT | ≤ 0.2
VYPT | ≤ 0.2
RRGP | ≤ 0.2
RRGN | 0.777
RRGD | ≤ 0.2
RCGN | 0.445
RRGH | ≤ 0.2
RRGS | 0.639
WDVG | ≤ 0.2
IHRW | ≤ 0.2
RLRG | 0.966
RLDG | 0.931
RLDD | ≤ 0.2
RLRK | ≤ 0.2
RLDP | ≤ 0.2
RLNG | 1.01
RLNY | 0.495
RLYH | 0.271
RLYG | 1.03
RLYP | ≤ 0.2
RLRD | ≤ 0.2
RLNQ | ≤ 0.2
